Compound activity (PubChem BioAssay)
The list is not random: actives were taken first. Their share in the collection is about 20%.
Pf growth 96h – inhibits malaria parasite growth, 96 h; Potency, µM (highest dose often 28.7 µM), inactives show top-dose activity change, negative = inhibition, hits mostly inhibitors; 6.9% of 320,000 active; P. falciparum luciferase reporter growth, 96 h; further: potency means the concentration at half of the fitted maximal effect; on the % scale 0 is the no-effect control and ±100 the full control effect
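Delayed-death screen, second-generation endpoint: infected erythrocytes, 2% hematocrit, 0.05% parasitemia final; 96 hours at 37 C, 5% CO2; luciferase detection reagent; luminescence decrease equals reduced growth.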
HCMV antiviral – inhibitors of human cytomegalovirus; HFF cells, HCMV-luciferase reporter, 72 h; active compounds read low; activity change, negative = inhibition, % at 57.5 µM; 4.5% of 410,000 active; in the data active means activity change below about -60%; inconclusive means no clear call, values can overlap the other calls; inactive means above about -39%; further: on the % scale 0 is the no-effect control and ±100 the full control effect
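Compounds were evaluated in HFFs infected with an HCMV luciferase reporter virus (MOI 1 PFU/cell). Luciferase in lysates collected 72 h post infection served as the replication measure.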
Shiga toxin inh – Shiga toxin inhibition | inhibition, % at 38.7 µM | Vero cells, Shiga toxin protein synthesis inhibition reporter | AID 2315 | 9.2% of 290,000 active; in the data active means inhibition mostly above about 28%, no sharp cut-off; inactive means mostly below about 43%; further: 0% is about no effect
Cycloheximide cs – affects cycloheximide protein synthesis inhibition readout, counter-screen. cell reporter, cycloheximide protein synthesis inhibition counterscreen. max response, %. 12% of 300,000 active; in the data active means max response mostly above about 13%, no sharp cut-off; inactive means mostly below about 14%; further: read at 38.3 µM for the half of the compounds with a filed dose; 0% is about no effect
Pf growth 48h – P. falciparum growth inhibition at 48 hours (one generation); 5.9% of 310,000 active; AID 504832; Potency, µM (top dose mostly 28.7 µM), without a hit: at the highest dose activity change, negative = inhibition, actives largely listed as inhibitors; P. falciparum luciferase growth in erythrocytes, 48 h; further: potency means the concentration at half of the fitted maximal effect; on the % scale 0 is the no-effect control and ±100 the full control effect
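Compounds are pin-transferred into medium, infected erythrocytes (2% hematocrit, 0.1% parasitemia final) are added, and plates sit one parasite generation at 37 C in 5% CO2. Detection reagent is then added and luminescence measured.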
An asterisk follows results filed as active; u = inconclusive; x = not tested or not shown; [ ] = another dose, or the depositor's remark. Unless noted, the call rests on the fitted dose curve; in most records, active means well fitted inhibition curve with a large enough effect; inconclusive means small, poorly fitted or top-dose-only effect, or another doubt; inactive means no such curve, though single readings can be large or run the other way.

SMILES	Pf growth 96h	HCMV antiviral	Shiga toxin inh	Cycloheximide cs	Pf growth 48h
Cc1cccc(Nc2ncnc3ccc(Br)cc23)c1	0%	-60*	-15	-2	u
COc1ccc2c(-c3cc4ccc(OCc5ccc(F)cc5)cc4oc3=O)cc(=O)oc2c1	22%	-22	2	-3	8%
CC1CN(c2ccc([N+](=O)[O-])cc2C#N)CC(C)O1 (stereo unspecified)	26%	-23	-6	-3	u
CC(=O)NNc1ncnc2c1cnn2-c1ccc(C)c(Cl)c1	8.3µM*	-21	68*	38*	124%
COC(=O)C1C(=O)C2=C(CC1C)NC(C)=C(C(=O)OC1CCCCC1)C2c1ccc(N(C)C)cc1 (stereo unspecified)	37%	-5	16	6	5.9µM*
CCC(C)NC(=O)c1cc(CC(C)C)on1 (stereo unspecified)	12µM*	22	59*	49*	41%
CCCCC(=O)O[C@]1(C(=O)CO)CCC2C3CCC4=CC(=O)CCC4(C)C3C(O)CC21C (stereo partly specified)	u	x	x	x	-8%
C[C@@H](c1ccccc1)N1C[C@H](COCc2ccccc2)Oc2cc(N3CC[C@H](N(C)C)C3)ccc2S1(=O)=O	x	-61*	x	x	x
CC(=O)N1Cc2cc(C(=O)NCC(F)(F)F)nc(-c3cccc(-c4cccnc4)c3)c2[C@H]1CCO	x	-7	x	x	x
Cc1ccc(C)c(Oc2cc(NC(=O)CCCn3nc(C)c([N+](=O)[O-])c3C)cc([N+](=O)[O-])c2)c1	u	-88*	-13	11	u
Cc1ccc(NC(=S)N2CCN(c3ccccn3)CC2)cc1C	-22%	46	12	2	-4%
C=CCn1c(C)cc(C(=O)COC(=O)c2ccc3c(c2)NC(=O)CS3)c1C	-8%	u	39*	18*	29%
S=C(NCCc1ccccc1)Nc1c(Cl)cccc1Cl	-10%	18	14	1	-5%
CCCCOc1c(C(=O)Nc2ccccc2)nnn1-c1ccccc1	-8%	u	22	7	u
CC(=O)c1ccc(OCC(O)CN2CCN(CC(O)COc3ccc(C(C)=O)cc3)CC2)cc1 (stereo unspecified)	8%	22	-3	-2	u
Cc1cc(N2CCCCC2)nc2ccc(NC(=O)c3cccc(F)c3)cc12	x	-80*	x	x	x
COc1ccc(C(=O)NN(C)c2nc(-c3ccccc3)nnc2C(F)(F)F)cc1	-16%	-13	27	3	20%
CCOc1cc(N2CCOCC2)c(OCC)cc1NC(=O)CN1CCCC(C)C1 (stereo unspecified)	u	-23	-6	15*	u
O=C(Nc1ccc(N2CCOCC2)cc1)c1ccc([N+](=O)[O-])o1	21%	-103*	59*	37*	19%
Cc1ccc(C(=O)NC2CCN(CCCC(=O)c3ccc(F)cc3)CC2)cc1	u	33	-8	-3	10µM*
CC(C)C[C@H](NC(=O)[C@@H]1CCCN1C(=O)[C@H](CO)NC(=O)[C@H](Cc1ccccc1)NC(=O)CNC(=O)[C@@H]1CCCN1C(=O)[C@@H]1CCCN1C(=O)[C@@H](N)CCCN=C(N)N)C(=O)O	x	x	-3	-6	x
Cc1ccc(OCC(=O)NNC(=O)c2cc(S(=O)(=O)N(C)C)ccc2N2CCCC2)cc1	x	-20	x	x	x
Cc1ccc(C(=O)Nc2ccc(-c3nc4ccccc4o3)cc2)cc1Cl	x	16	x	x	x
CCCCC[C@H](C)N1C[C@H](COCc2ccccc2)Oc2cc(N3CC[C@H](O)C3)ccc2S1(=O)=O	x	-5	x	x	x
O=C(NC(=S)N1CCOCC1)c1cn(-c2ccccc2)nc1-c1ccccc1	-85%	-26	x	x	u
SMILES	Pf growth 96h	HCMV antiviral	Shiga toxin inh	Cycloheximide cs	Pf growth 48h
Cc1cc(C(=O)CSc2nnc(Cc3ccccc3)o2)c(C)n1Cc1ccc2c(c1)OCO2	u	59	8	-1	9.3µM*
COc1cc(C(=O)Nc2ccc(NC(C)=O)cc2)ccc1OCc1ccccc1	-7%	u	-9	9	5%
O=C(Nc1ccc(Oc2nnc(-c3ccccc3)c3ccccc23)cc1)c1ccccc1	-7%	-60*	-6	-2	10µM*
COc1ccc(CCNC(=O)COc2ccc(S(=O)(=O)NC3CCCCC3)cc2Cl)cc1OC	10%	-62*	-10	-1	12µM*
Cc1c(CC(=O)NCCCCCC(=O)O)c(=O)oc2cc3c(cc12)CCC(C)(C)O3	u	-15	-5	-2	-9%
CC(C)c1cc2cc3ccc(=O)oc3cc2o1	u	-11	64*	33*	x
